# Assay results from article PMC8384837, “Expanding the binding specificity for RNA recognition by a PUF domain”.
# Positions count from the first letter of the chain named.
# How the values were obtained:
# Assay in all cases: yeast three-hybrid, YBZ-1, SC-Leu-His + 0.5 mM 3-AT, 4 days
# Conditions in all cases: tags: N-Gal4 AD-HA kept; label: inside an RPR1-promoter hybrid RNA with tandem MS2 sites; ssRNA
# [1] = target: PUM1 PUF domain R5-FHM (Homo sapiens, UniProt Q14671 828-1176, C1007F;R1008H;Q1011M)
# Summary of the method: (§1)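 Pumilio-1 PUF domain libraries, randomized at the three base-contacting residues of each repeat, were co-expressed with matching RNA elements from a centromeric plasmid in strain YBZ-1, which carries a LexA–MS2 coat fusion and a HIS3 reporter. Transformants grew for four days on SC-Leu (input) or on SC-Leu-His + 0.5 mM 3-AT (selection), and the repeat regions were PCR-amplified and Illumina-sequenced. The interaction score is the log change in variant frequency from input to selection. That logarithm is base 2, with a pseudocount of 1 where a variant was absent.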
# [2] = target: PUM1 PUF domain R8-HFR (Homo sapiens, UniProt Q14671 828-1176, N1122H;Y1123F;Q1126R)
# Summary of the method: as §1
# [3] = target: PUM1 PUF domain R4-SPT (Homo sapiens, UniProt Q14671 828-1176, N971S;H972P;Q975T)
# Summary of the method: as §1
# [4] = target: T1, PUM1 PUF domain R6-VWR (Homo sapiens, UniProt Q14671 828-1176, N1043V;Y1044W;Q1047R)
# T1 sequence: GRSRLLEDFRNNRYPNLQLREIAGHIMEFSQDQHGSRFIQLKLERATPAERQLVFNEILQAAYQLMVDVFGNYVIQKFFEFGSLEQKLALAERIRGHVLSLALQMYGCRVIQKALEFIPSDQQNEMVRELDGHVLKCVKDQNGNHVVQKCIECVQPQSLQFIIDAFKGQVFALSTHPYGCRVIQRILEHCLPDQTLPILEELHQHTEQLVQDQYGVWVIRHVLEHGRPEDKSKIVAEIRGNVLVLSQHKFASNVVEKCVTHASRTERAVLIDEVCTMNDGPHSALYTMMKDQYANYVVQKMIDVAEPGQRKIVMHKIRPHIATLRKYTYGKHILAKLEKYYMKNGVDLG
# Summary of the method: as §1
# [5] = target: T2, PUM1 PUF domain R6-DWV (Homo sapiens, UniProt Q14671 828-1176, N1043D;Y1044W;Q1047V)
# T2 sequence: T1 sequence with V216D, R220V
# Summary of the method: as §1
# [6] = target: PUM1 PUF domain R3-YFA (Homo sapiens, UniProt Q14671 828-1176, C935Y;R936F;Q939A)
# Summary of the method: as §1
# [7] = target: PUM1 PUF domain R3-YRL (Homo sapiens, UniProt Q14671 828-1176, C935Y;Q939L)
# Summary of the method: as §1
# [8] = target: PUM1 PUF domain R3-RGR (Homo sapiens, UniProt Q14671 828-1176, C935R;R936G;Q939R)
# Summary of the method: as §1
# [9] = target: PUM1 PUF domain R5-NAG (Homo sapiens, UniProt Q14671 828-1176, C1007N;R1008A;Q1011G)
# Summary of the method: as §1
# [10] = target: PUM1 PUF domain R1-FGR (Homo sapiens, UniProt Q14671 828-1176, S863F;R864G;Q867R)
# Summary of the method: as §1
# PUM1 PUF domain R1-FGR, sequence (Q14671 828-1176 S863F/R864G/Q867R): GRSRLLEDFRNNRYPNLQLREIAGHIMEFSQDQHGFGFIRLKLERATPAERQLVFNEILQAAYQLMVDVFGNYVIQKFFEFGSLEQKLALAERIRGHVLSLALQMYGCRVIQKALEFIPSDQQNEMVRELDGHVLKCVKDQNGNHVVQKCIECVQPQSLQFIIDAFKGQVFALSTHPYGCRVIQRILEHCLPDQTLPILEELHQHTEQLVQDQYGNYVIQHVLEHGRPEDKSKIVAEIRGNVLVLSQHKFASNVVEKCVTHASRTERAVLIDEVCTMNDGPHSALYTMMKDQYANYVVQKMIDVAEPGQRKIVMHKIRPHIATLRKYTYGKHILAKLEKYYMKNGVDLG
# PUM1 PUF domain R5-FHM, sequence (Q14671 828-1176 C1007F/R1008H/Q1011M): as the sequence (Q14671 828-1176 S863F/R864G/Q867R) above, with F36S, G37R, R40Q, C180F, R181H, Q184M counted along it
# PUM1 PUF domain R3-RGR, sequence (Q14671 828-1176 C935R/R936G/Q939R): as the sequence (Q14671 828-1176 S863F/R864G/Q867R) above, with F36S, G37R, R40Q, C108R, R109G, Q112R counted along it
sequence,measurement,setting,value
GGCUAGAACUAGUGGAUCCCCCGGCGCCCGGCGGCUCGAGCCCGGGUAAGUGUGAAUAGUCUGCAUGCCGCCGGGCGCCAUGCCUGCAGGUCGACUCUAGAAAACAUG,binding signal,[1],5.31 log2 enrichment (interaction score)
GGCUAGAACUAGUGGAUCCCCCGGCGCCCGGCGGCUCGAGCCCGGGUAAGCGUAAAUAGUCUGCAUGCCGCCGGGCGCCAUGCCUGCAGGUCGACUCUAGAAAACAUG,binding signal,[2],4.92 log2 enrichment (interaction score)
GGCUAGAACUAGUGGAUCCCCCGGCGCCCGGCGGCUCGAGCCCGGGUAAGUGUAAAUAGUCUGCAUGCCGCCGGGCGCCAUGCCUGCAGGUCGACUCUAGAAAACAUG,binding signal,[3],3.95 log2 enrichment (interaction score)
same,binding signal,[4],5.89 log2 enrichment (interaction score)
same,binding signal,[5],2.46 log2 enrichment (interaction score)
same,binding signal,[6],4.33 log2 enrichment (interaction score)
same,binding signal,[7],2.11 log2 enrichment (interaction score)
GGCUAGAACUAGUGGAUCCCCCGGCGCCCGGCGGCUCGAGCCCGGGUAAGUGUACAUAGUCUGCAUGCCGCCGGGCGCCAUGCCUGCAGGUCGACUCUAGAAAACAUG,binding signal,[3],1.24 log2 enrichment (interaction score)
GGCUAGAACUAGUGGAUCCCCCGGCGCCCGGCGGCUCGAGCCCGGGUAAGUGUAAUUAGUCUGCAUGCCGCCGGGCGCCAUGCCUGCAGGUCGACUCUAGAAAACAUG,binding signal,[8],2.38 log2 enrichment (interaction score)
GGCUAGAACUAGUGGAUCCCCCGGCGCCCGGCGGCUCGAGCCCGGGUAAGUGAAAAUAGUCUGCAUGCCGCCGGGCGCCAUGCCUGCAGGUCGACUCUAGAAAACAUG,binding signal,[4],3.34 log2 enrichment (interaction score)
GGCUAGAACUAGUGGAUCCCCCGGCGCCCGGCGGCUCGAGCCCGGGUAAGUGUUAAUAGUCUGCAUGCCGCCGGGCGCCAUGCCUGCAGGUCGACUCUAGAAAACAUG,binding signal,[9],4.83 log2 enrichment (interaction score)
GGCUAGAACUAGUGGAUCCCCCGGCGCCCGGCGGCUCGAGCCCGGGUAAGUGUAAAUUGUCUGCAUGCCGCCGGGCGCCAUGCCUGCAGGUCGACUCUAGAAAACAUG,binding signal,[10],3.11 log2 enrichment (interaction score)
GGCUAGAACUAGUGGAUCCCCCGGCGCCCGGCGGCUCGAGCCCGGGUAAGUGUAAAUCGUCUGCAUGCCGCCGGGCGCCAUGCCUGCAGGUCGACUCUAGAAAACAUG,binding signal,[10],0.54 log2 enrichment (interaction score)
